Results from the supplement of paper PMC6555819.

Each sequence was assayed on VDR:RXRa (NR concentration 270 nM, RXRa partner concentration 90 nM) (assay: PBM binding z-score (relative to random genomic background probes); higher = stronger binding; sequences stand for … in GC…GCGATTGACAGCGTAGAATGAAGG).
Protocol: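 Protein-binding microarray (Agilent 4x180K custom design, double-stranded 60-nt probes: 5' GC cap, 34-nt variable region, 24-nt constant primer region; full probe sequence given). Purified or IVT nuclear receptor:RXRα heterodimers (3:1 NR:RXRα, mostly 270:90 nM) or homodimers were incubated for 1 h in PBS with 2% milk and no ligand, then detected with Alexa488 antibodies. Fluorescence from o1-orientation probes (~5 replicates averaged) was converted to z-scores against 500 random hg19 background probes. Variable regions are seed direct-repeat (DR0–DR5) sites, all their single-nucleotide variants and half-site ablations.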
For ATCTCTAGGTAAGACTCGGTTCAGTGAAGAACGC, the PBM binding z-score was 1.05. Sequence CGTCCAAGATCAGCAGGTCAGTGAAAGCGACGTG has a PBM binding z-score of 0.173. ATACCAAGGTGATCGAGAGGTCGTTGATACTAAC was tested, and the PBM binding z-score was 3.02. In the case of CCTAGTTGGTCATGAGGTCACACACCGGATATGA, the PBM binding z-score is reported as 4.97. GCGATTGGGGCATCAGCAGGTTACCATAACTTAA showed a PBM binding z-score of 0.0705. CAAACTAGGTCAAAGGTCGAAGTCGAGCCAACCA showed a PBM binding z-score of 5.03. GCTTATGGGTCAAAGGTTATAGCATGAATAGAAT showed a PBM binding z-score of 4.82. For TCATATATGTAAAAGGTGAAAGTCGGTGTGGTAA, the PBM binding z-score was 1.24. With GCTGCTAGGTCAACTGATGTTCAGCTAAAGCTCG the PBM binding z-score was 1.61. CAGACTGGGGCAAGGTTACCATAACGCACAGCCA gave a PBM binding z-score of 0.28. With CGACCAAGGTGAACAAGGTCGTTGATTACTATTC the PBM binding z-score was 6.02. In the case of GCATATAGGCAATACAAGGTGAAAGTCCGATTGT, the PBM binding z-score is reported as 0.0245. Work on TCGAGTAGGTTACCATTGGGGCATTCAGCTTTCT yielded a PBM binding z-score of 0.0183. Sequence AGTCAAAGTTCAGGTCGAGGTAACGTAAAGCACG has a PBM binding z-score of 3.41. GGAACGAGGGCAAGATGATAGCAGAGTTTGATGG was tested, and the PBM binding z-score was 0.221. Sequence CGTAGTTGGTCAAGGTCACACACGCTATAGGTAC has a PBM binding z-score of 4.2. ATCTCTAGGTAAGACTAAGTTCAGTGAAGAACGC was tested, and the PBM binding z-score was 1.7. TTACCAAGGTGAGCTGACGTCGTTGATCCAACTC showed a PBM binding z-score of -0.477. Work on ACAACGAGGGCACGCTGAGTTGATAGCAGAGTAG yielded a PBM binding z-score of 2.01. Work on TCGAGTAGGTTAGCCGGGGCATTCAGCCAACATA yielded a PBM binding z-score of 2.46. Sequence TCTCGGAGGACACGAACGGTCAGAGCTCGACATC has a PBM binding z-score of 0.073. Work on TCATATAGGTCAATGCTAGGTGAAAGTCCGATCT yielded a PBM binding z-score of 2.9. In the case of TCAGACAGGTGAAGGTAACTCCGGTACGCAGTCG, the PBM binding z-score is reported as 0.726. In the case of GATACAGGGTCAAGGCCGGAGTACGCGTATTGAT, the PBM binding z-score is reported as 4.38. CCTGCTAGGTCATTGGTCAGCTAAAGCAGCTCGC showed a PBM binding z-score of 2.1. ATCTCTAGGTAAAGTCCAGTGAAAGATCGATAGA gave a PBM binding z-score of -0.12. For GCTGCTAGGTCAGGTTGGTCAGATAACGGGTACG, the PBM binding z-score was 0.794. For GCTAGTTGGTCAGTAAAGGGTCACACACCGGTCG, the PBM binding z-score was 3.09. Work on AGTCAAAGTTCATCTAGGGAACGTAAGATATGCT yielded a PBM binding z-score of 4.73. GCAGACAGGTGAAACGTAGGTAACTCAGGGTGGC was tested, and the PBM binding z-score was -0.315. Sequence CCTAGTTGGTCAAGGTCACACAAGCTATAGGTAC has a PBM binding z-score of 4.38. CAAACTAGGTCACCGGAAGGTGAAAGTCCGCATG was tested, and the PBM binding z-score was 3.4. Sequence TCTATTAGTTGAAGGGCAACCGACGAGTCCGTTT has a PBM binding z-score of 1.09. Work on GCAGACAGGTGAAACGCAGGTGACTCAGGGTGGC yielded a PBM binding z-score of -0.335. CGAACGCGGGCATGAGTTGATAGCAAATGCCGAT showed a PBM binding z-score of -0.376. CCTTGCGGGTCAAGGTTATAGCACGGGTGGTACG showed a PBM binding z-score of 2.95. Work on CCTTACGGGTCACTCCAGGTTATAGCCTCGGAGT yielded a PBM binding z-score of 4.09. With ACTAGTTGGTCAGCCGAGGTCACACACAATTCGG the PBM binding z-score was 4.66. GCTTGTAGATCAAGGTTAAAAAAGACTAAGCTAA showed a PBM binding z-score of 0.328. With ATCTGTAGGTAACCAAGTTCAGTGAATGCCGAAC the PBM binding z-score was 4.63.
